Bioassay records deposited in PubChem by several laboratories.
GDH-TPI counter – inhibits GDH-TPI coupling enzymes, artifact for Mtb FBA screen. GDH-TPI coupled enzyme counterscreen, NADH absorbance. inhibition, % at 4.8 µM. 360,000 compounds, 1.2% hits. AID 588335; in the data active = inhibition above about 30%
Mtb FBA inh – inhibits M. tuberculosis FBA enzyme | AID 588726 | 360,000 compounds, 2.3% hits | purified M. tuberculosis FBA, fluorescence read-out | inhibition, % at 1 µM; in the data active = inhibition above about 27%
Rv3671c protease – inhibits the M. tuberculosis serine protease Rv3671c | P9WHR9 | inhibition, % at 5.96 µM | 320,000 compounds, 0.048% hits | AID 2606; in the data active = inhibition above about 38%;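 also: extracellular domain of Rv3671c used as enzyme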
Mtb UGM inh – Mtb UDP-galactopyranose mutase inhibition | P9WIQ1 | purified UGM, fluorescence polarization probe displacement | inhibition, % at 10 µM | 320,000 compounds, 0.06% hits; in the data active = inhibition above about 10%, passing the limit was not always enough
Target sequence (P9WIQ1 whole entry, looked up): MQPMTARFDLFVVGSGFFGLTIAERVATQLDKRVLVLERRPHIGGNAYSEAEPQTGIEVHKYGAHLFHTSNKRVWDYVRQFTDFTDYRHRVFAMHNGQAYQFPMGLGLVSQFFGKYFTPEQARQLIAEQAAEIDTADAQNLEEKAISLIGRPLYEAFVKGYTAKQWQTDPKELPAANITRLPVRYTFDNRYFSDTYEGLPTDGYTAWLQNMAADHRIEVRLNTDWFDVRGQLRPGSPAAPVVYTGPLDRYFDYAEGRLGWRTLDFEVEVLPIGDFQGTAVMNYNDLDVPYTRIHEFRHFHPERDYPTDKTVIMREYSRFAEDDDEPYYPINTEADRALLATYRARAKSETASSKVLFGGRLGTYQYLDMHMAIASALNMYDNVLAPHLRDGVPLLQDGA
Numbers stand for hits; 0 = inactive; - = no result shown; + = active, no number. Sampled rows, rich in hits. Any-hit rate of the full collection: about 3.5%.

SMILES	GDH-TPI counter	Mtb FBA inh	Rv3671c protease	Mtb UGM inh
COc1ccc2cc3[n+](cc2c1OC)CCc1cc2c(cc1-3)OCO2	34.7	0	0	0
Cc1cc(Br)ccc1NC(=O)CNC(=O)CN(C)C1CCS(=O)(=O)C1 (centres undefined)	0	0	-	-
O=c1c2cc(NC(=S)N3CCC(N4CCCCC4)CC3)ccc2nc2n1CCCCC2	0	0	0	0
O=C(Nc1ccc(Br)cc1)c1cccc(N2C(=O)C3CCCCC3C2=O)c1 (centres undefined)	0	0	0	0
COC(=O)c1c(C)c2c(C)cc3ccccn3c-2c1C(=O)OC	0	0	0	0
O=C(Nc1nc2ccccc2s1)c1cc(-c2ccco2)nc2ccccc12	0	0	0	0
C[C@@H](C(=O)NCc1ccccc1)[C@@H]1C[C@@]1(C)[C@@H](NC(=O)OCc1ccccc1)c1ccccc1	0	0	0	0
O=[N+]([O-])c1ccc(COc2ccc(CN3CCCC3)cc2)cc1	0	0	-	-
CN(C)S(=O)(=O)c1ccc(Cl)c(C(=O)NNC(=O)c2ccc3c(c2)OCO3)c1	0	0	0	0
Clc1nccnc1N/N=C/c1ccc(Br)cc1	0	0	0	0
Nc1nc(-c2ccc3c(c2)CCCC3)cs1	0	0	0	0
CCN(CC)c1ccc(C(=O)n2cnc3ccccc32)cc1	40	0	0	0
O=S(=O)(Cc1noc(-c2ccccc2Cl)n1)c1ccccn1	0	0	0	0
Cc1ccc(S(=O)(=O)NC(=O)C2(C)CCN2C(=O)Cc2ccc(Cl)cc2Cl)cc1 (centres undefined)	0	0	-	-
CCC(C)Sc1cc(-c2nc3ccc(C)cn3c2NCc2ccccc2)ccc1OC (centres undefined)	0	64	0	0
O=C(N/N=C/c1ccc2c(c1)OCO2)c1ccc(NS(=O)(=O)c2cccs2)cc1	33	0	0	0
CCCCC(=O)Nc1ncc2c(n1)CC(C)(C)CC2=O	0	146.6	0	0
Cc1ccc(-c2c(C#N)c(N)n(-c3ccc(Cl)cc3)c(=O)c2C#N)cc1	31.2	0	-	-
Oc1ccc(N=Cc2ccc(-c3cccs3)s2)cc1	34.9	+	0	0
O=C(c1ccc(F)cc1)N1CCC(C(=O)N2CCN(c3ncccn3)CC2)CC1	0	0	0	0
COc1ccc(CCNc2oc(Cc3ccccc3)nc2C#N)cc1OC	0	0	0	0
O=C(Nc1cccc(C(=O)O)c1)/C(=C\c1cccc([N+](=O)[O-])c1)NC(=O)c1ccc(Br)cc1	0	0	-	-
COc1ccc(/C=C2\SC(=Nc3ccccc3OC)NC2=O)cc1	50	0	0	0
O=S(=O)(c1ccc(Nc2ccc(-c3ccc4c(c3)OCCO4)nn2)cc1)N1CCCC1	34	0	0	0
Cc1cc(N2CCOCC2)nc2ccc(NC(=S)NCCC(C)C)cc12	0	28	0	0
SMILES	GDH-TPI counter	Mtb FBA inh	Rv3671c protease	Mtb UGM inh
NC(=O)C[n+]1cccc2ccccc21	0	0	0	11.3
Cc1nc(CC(=O)c2c(C)cc(O)cc2O)cs1	37	0	0	0
CCC1(C)Cc2ccccc2-c2nc(-c3ccccc3)oc(=O)c21 (centres undefined)	0	0	0	0
O=C(OCCN1C(=O)c2cccc3c(N4CCOCC4)ccc(c23)C1=O)c1ccc(Cl)cc1Cl	0	0	0	22.9
CCOC(=O)c1cnc(Cc2ccccc2)[nH]c1=O	0	0	0	0
COCCCn1c(N)c(C(=O)OCCOC)c2nc3ccccc3nc21	0	+	0	0
COc1ccc(S(=O)(=O)N2CCOC2CNC(=O)C(=O)NCCc2ccc(S(N)(=O)=O)cc2)cc1 (centres undefined)	0	0	0	0
Clc1cncc(Cl)c1N/N=C/c1ccncc1	36.3	0	0	-
CC(C)(C)c1ccc(OCCC(=O)OCC(=O)Nc2ccc(N3CCOCC3)cc2)cc1	0	0	0	0
Cc1ccc(C)c(N2CCN(C(=O)c3cc4ccccn4n3)CC2)c1	0	0	0	26.9
CC(=O)Oc1ccccc1/C=C/c1ccc2ccccc2[n+]1C	31	0	0	0
CCCCNC(=O)CCC(=O)Nc1ccc2nc(N3CCC(C)CC3)cc(C)c2c1	0	68	0	0
Cc1ccc(NC(=S)N/N=C/c2ccc(Cl)c([N+](=O)[O-])c2)cc1	33	0	0	0
Cc1ccc(S(=O)(=O)NC(C(=O)Oc2ccc3ccc(=O)oc3c2)c2ccccc2)cc1 (centres undefined)	0	+	0	0
CC(C)Cn1c(N)c(C(=O)COC(=O)c2nccnc2N)c(=O)n(C)c1=O	0	+	0	0
O=C(c1ccc(Cl)c(Cl)c1)N1CCC(=O)N(C(COCc2cccc(C(F)(F)F)c2)Cc2ccccc2)CC1 (centres undefined)	0	73	0	0
CC(=O)c1c(C)[nH]c(C(=O)Nc2cccc(S(=O)(=O)N3CCCC3)c2)c1C	0	0	0	0
Cc1cccc(NC(=O)CNC(=O)CSc2nnc(C(F)(F)F)n2C)c1C	0	0	0	0
